# PubChem BioAssay (NCI)
# Several values for one entry are separate records, joined by “and”; a condition that tells them apart may be missing. Equal entries are not always repeated. The panel holds about 83,000 compounds, 20% with a hit somewhere; the sample as a whole holds those more often.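 Cell lines were cultured in 96-well plates, exposed to a single compound concentration, and assessed for percent growth 48 hours later.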 Values without a mark were called inactive. Activity calls are given as the source filed them.
# Test system: RPMI-8226 leukemia
# Assay: NCI-60 one-dose screen, 48 h (100 = growth as untreated, 0 = no growth, -100 = all killed)
# Settings: 4.75 µM
# Method: Growth inhibition of the RPMI-8226 human tumor cell line is measured as a screen for anti-cancer activity. Cells are grown in 96 well plates and exposed to the test compound for 48 hours. Compounds are tested at a single concentration, which is 10^-5 M for most compounds. The reported endpoint is percent growth (GI% or GIPRCNT), where numbers from 0 - 100% represent growth inhibition, and numbers from -100% - 0 represent cell death. For example, a value of 40 represents 60% growth inhibition. A value of 0 means no net growth occurred over the course of the experiment. A value of -40 indicates 40% of cells at the beginning of the experiment died by the end of the experiment. A value of -100 means all cells are dead at the end of the experiment.
# NCI-60 Human Tumor Cell Lines Screen was performed using the standard one-dose NCI protocol, which is described in more detail at https://dtp.cancer.gov/discovery_development/nci-60/default.htm.
# Compounds with GIPRCNT values below 10 were considered active. Activity score was based on GIPRCNT using the following formula: […]
# Score is 0 for GIPRCNT values of 100 or above, 50 for GIPRCNT values of 0, and 100 for GIPRCNT values of -100.
row,SMILES,growth
1,CC(=O)OCC1OC([S-])C(OC(C)=O)C(OC(C)=O)C1OC(C)=O.[Au+].c1ccc(CN2[CH-]N(Cc3ccccc3)C(c3ccccc3)=C2c2ccccc2)cc1,-20.5% (active)

# Same assay, conditions: 10 µM
row,SMILES,growth
1,CC(=O)OCC1OC([S-])C(OC(C)=O)C(OC(C)=O)C1OC(C)=O.[Au+].c1ccc(CN2[CH-]N(Cc3ccccc3)C(c3ccccc3)=C2c2ccccc2)cc1,-4.74% (active)

# Same assay, conditions: 10 µM unless noted
row,SMILES,growth
1,CN1[C@@H](CC(=O)c2ccccc2)CCC[C@H]1CC(=O)c1ccccc1,120%
2,CC1(C)C=Cc2c(ccc3c2[N+]([O-])=C2C3=C[C@@]34NC(=O)[C@]5(CCCN5C3=O)C[C@@H]4C2(C)C)O1,24.6%
3,C[N+]1(C)CCCC1c1cccnc1 (stereo not given),99.4%
4,N#CC(C#N)=Cc1cccc(F)c1,103%
5,N#CC(NC(=O)CCl)=C(Cl)Cl,-22% (active)
6,O=S1(=O)OCCO1,104%
7,Oc1ccc(O)c(Cl)c1,28.5% and 91.1%
8,O=[N+]([O-])c1cc(Br)c(O)c(Br)c1,98.9%
9,CC1=CC(=Nc2ccc(N(CCCl)CCCl)cc2)C=C(C)C1=O,9.64% (active)
10,CCCCn1c(=O)c(C(=O)NCc2ccccc2Cl)c(O)c2ccccc21,40.1%
11,CN(C)c1ccc(C=C2C(=O)NC(=O)NC2=O)cc1,131%
12,CC[C@H](C)[C@H](NC(=O)[C@H]1CCCCN1C)C(=O)N(C)[C@H](C(=O)NC12CC(C(=O)N[C@@H](Cc3ccccc3)C[C@H](C)C(=O)OC)(C1)C2)C(C)C,108%
13,C[C@@]12CCCc3coc(c31)C(=O)c1cc3c(cc12)C(=O)C1=C(NCCS1(=O)=O)C3=O,-30.4% (active)
14,CCC1CCC(=O)O1 (stereo not given),104% and 114%
15,C/C(=C(\c1ccc(OCCN2CCOCC2)cc1)c1ccc(OC(=O)Cc2ccccc2)cc1)c1ccc(Cl)cc1,57.6%
16,N[C@@H](CCC(=O)CCl)C(=O)O,111% [20 µM]
17,O=CC1(c2ccccc2)CCN(Cc2ccccc2)CC1,102%
18,C=C1C(=O)OC2CC3(C)OC3C3OC3C3=CC(OC3=O)C12 (stereo not given),97.9% and 38%
19,O=C1c2ccccc2C(=O)N1N1CC1c1ccccc1 (stereo not given),101%

row,SMILES,growth
1,CCCCOCCOP(=O)(OCCOCCCC)OCCOCCCC,115%
2,COC(=O)C1=CCCN(C)C1,106%
3,CNC(=O)O/N=C(\SC)C(=O)N(C)C,86%
4,CC12CCC3C(CCC4CC(O)CCC43C)C1CCC2=O (stereo not given),100%
5,Cn1cc(-c2csc(-c3cn(CCCCN4CCOCC4)c4ccc(F)cc34)n2)c2cccnc21,49%
6,CC1OC(=O)C(C(C)C)NC(=O)C(C(C)C)OC(=O)C(C(C)C)NC(=O)C(C)OC(=O)C(C(C)C)NC(=O)C(C(C)C)OC(=O)C(C(C)C)NC(=O)C(C)OC(=O)C(C(C)C)NC(=O)C(C(C)C)OC(=O)C(C(C)C)NC1=O (stereo not given),-23.2% (active)
7,c1ccc2c(c1)sc1ccccc12,103%
8,COc1ccc(C(C#N)C(C)=O)cc1 (stereo not given),101%
9,Nc1c(Cl)c(Cl)nc(C(=O)O)c1Cl,123%
10,O=C(O)C1C(C(=O)O)C2(Cl)C(Cl)=C(Cl)C1(Cl)C2(Cl)Cl (stereo not given),94% and 115%
11,O=[N+]([O-])c1ccc(OCc2ccc(S(=O)(=O)F)c(Cl)c2)c(Cl)c1,97.8%
12,C[C@]12CC[C@H]3[C@@H](CC=C4c5nc(N)sc5CC[C@@]43C)[C@@H]1CC[C@@H]2O,103%
13,O=C1CCCCC1CN1CCCCC1 (stereo not given),108%
14,CC/C(Cc1ccccc1)=C(\c1ccc(OCCN2CCCC2)cc1)c1ccc(OC(=O)NCc2ccccc2)cc1,-6.25% (active)
15,C[C@]12CC[C@@H](OC(=O)N(CCCl)N=O)C[C@@H]1CC[C@@H]1[C@@H]2CC[C@]2(C)C(=O)CC[C@@H]12,21.7%
16,COC(=O)C12C3C4C1C1C2C3C41NC(=O)c1csc([C@@H](C[C@H](C(C)C)N(C)C(=O)[C@@H](NC(=O)[C@H]2CCCCN2C)C2CC2)OC(C)=O)n1 (stereo not given in full),21.7%
17,CC1=C2[C@H]3OC(=O)[C@@H](C)[C@@H]3CC[C@@]2(C)C=CC1=O,91%
18,C[C@@H]1C/C=C\C(=O)O[C@H](/C=C/C#C/C=C/C(C)(C)[C@@H](O)c2cccc(O)c2Br)[C@@H](C)/C=C/[C@H](C)C[C@H](OC(N)=O)C1,11.3%
19,O=C(O)C(O)c1ccc(Cl)cc1 (stereo not given),111% and 92.1%
